Assay [1] in a line: GPR55 agonists via beta-arrestin recruitment, primary screen, imaging, U2OS cells, beta-arrestin-GFP redistribution (AID 1961).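 For activation: plate controls were DMSO negative control for no effect and LPI positive control for full effect.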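 Note: U2OS osteosarcoma cells stably expressing GPR55 and beta-arrestin-GFP.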 The settings on record: measured here: cytotoxicity, cells analyzed, at 10 µM.
In assay [2] the target is G-protein coupled receptor 55 (Homo sapiens) (UniProt Q9Y2T6). The description is as above. The settings on record: at 10 µM, stronger effect = higher value.

Hit rate of the full screen: of about 290,000 compounds, about 140 (0.048%) were called active. This is one part of a sample in which actives are shown more often than they occur.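 Rule for the calls: active = activation above 40% with more than 50 cells counted in the well; inconclusive = wells holding fewer than 50 cells, flagged as toxic or sparse; inactive = the rest.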

Sequence of G-protein coupled receptor 55 (Homo sapiens) (Q9Y2T6 whole entry, looked up): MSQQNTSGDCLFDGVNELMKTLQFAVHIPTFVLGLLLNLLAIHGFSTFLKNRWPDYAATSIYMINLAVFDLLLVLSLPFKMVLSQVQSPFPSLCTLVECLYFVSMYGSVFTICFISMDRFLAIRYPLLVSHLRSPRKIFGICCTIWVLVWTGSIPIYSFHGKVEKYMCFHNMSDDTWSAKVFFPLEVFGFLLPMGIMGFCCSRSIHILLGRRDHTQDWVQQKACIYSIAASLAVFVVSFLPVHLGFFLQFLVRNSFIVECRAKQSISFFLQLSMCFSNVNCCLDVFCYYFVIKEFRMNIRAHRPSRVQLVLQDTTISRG

As to `Nc1cccnc1Sc1ccc(Cl)cc1`, the cell count in assay [1] was 377 cells. The activation in assay [2] is 0% (inactive).

Turning to `CC1=NNC(=O)/C1=C\c1cn(-c2ccccc2)nc1-c1ccc(Cl)cc1`, in assay [1], the cell count came out at 376 cells. For the same molecule, in assay [2], the activation is 30.2% (inactive).

As for `COc1cccc(C(=O)Nc2cnn(C(C)C)c2)c1`, the cell count in assay [1] was found to be 253 cells. For the same molecule, the activation in assay [2] was -0.2% (inactive).

In the case of `Cc1ccccc1NC(=O)NC1CCCCC1C` (configuration not stated), in assay [1], the cell count was 353 cells. The activation in assay [2] is 0.4% (inactive).

Turning to `COCc1cc(C)nc(N)c1C#N`, the cell count in assay [1] was 359 cells. Moreover, the activation in assay [2] was 0.1% (inactive).

`COc1cccc(CNC(=O)c2cccc(S(=O)(=O)N3CCN(C)CC3)c2)c1` showed a cell count in assay [1] of 306 cells. In addition, the activation in assay [2] is 0% (inactive).

For `CCOc1ncccc1C(=O)Nc1ccc(-c2ccc3nnc(C)n3n2)cc1`, the cell count in assay [1] is 265 cells. Besides, the activation in assay [2] is -0.2% (inactive).

In turn, `CCOC(=O)CCS(=O)(=O)c1nc(-c2ccccc2)cc(C(F)(F)F)n1` registered a cell count in assay [1] of 310 cells. Further, the activation in assay [2] was 14.3% (inactive).

In assay [1], `Cc1nn2c(C(F)(F)F)c3c(nc2c1-c1ccccc1)CCC3` returned a cell count of 390 cells. In addition, the activation in assay [2] was 0.4% (inactive).

On to `Cc1nn(C)c(C)c1CNC(=O)c1cc2n(n1)C(C(F)(F)F)CC(c1cccs1)N2` (configuration not stated), for which the cell count in assay [1] was 389 cells. Moreover, the activation in assay [2] is 0.1% (inactive).

For `O=C(C1=C[C@H](c2ccc(C(F)(F)F)cc2)C[C@H](OCc2ccc(CO)cc2)O1)N1CCOCC1`, the cell count in assay [1] is 338 cells. Moreover, the activation in assay [2] was 0.1% (inactive).

The molecule `CCCc1nnc2n1N=C(c1ccc(C)cc1)CS2` yielded a cell count in assay [1] of 336 cells. Moreover, the activation in assay [2] was -0.1% (inactive).

For the molecule `COc1ccc(OCc2n(CC(=O)OC3CC(C)CCC3C(C)C)c3ccccc3[n+]2C)cc1` (configuration not stated), the cell count in assay [1] was 350 cells. The activation in assay [2] was 25.5% (inactive).

`CC(C)(C)C1=CC(=O)C(=O)C(C(C)(C)C)=C1` registered a cell count in assay [1] of 346 cells. In addition, the activation in assay [2] was 138% (active).

The molecule `Cc1cccc2cc3c(N)c(C(=O)N4CCc5ccccc54)sc3nc12` showed a cell count in assay [1] of 347 cells. The activation in assay [2] was 44.1% (active).

For `O=[N+]([O-])c1ccc(/C=C/C2=NN(c3ccccc3)C(c3ccco3)C2)o1` (configuration not stated), in assay [1], the cell count turned out to be 231 cells. The activation in assay [2] was 21.7% (inactive).

In assay [1], `Cc1ccc(/C=N/Nc2ccc3c(C(F)(F)F)cc(C(F)(F)F)nc3n2)cc1` showed a cell count of 447 cells. In addition, the activation in assay [2] was -0.2% (inactive).

`Cc1sc2nc(CSc3nc4ccccc4c(=O)n3CCCN3CCOCC3)[nH]c(=O)c2c1C` displayed a cell count in assay [1] of 341 cells. Besides, the activation in assay [2] is -0.1% (inactive).

`CCOc1ccc2nc(SCC(=O)N3CCCCCC3)c(C#N)cc2c1` displayed a cell count in assay [1] of 334 cells. For the same molecule, the activation in assay [2] is -0.1% (inactive).

In assay [1], `COCCNC(=O)C(c1ccc(F)cc1)N(C(=O)CCC(=O)Nc1ccccn1)c1cccc(C)c1` (configuration not stated) yielded a cell count of 316 cells. In addition, in assay [2], the activation is -0.2% (inactive).

With `CS(=O)(=O)N(CC(=O)NCCc1ccccc1)C1CCCCC1`, in assay [1], the cell count was 388 cells. Besides, the activation in assay [2] was -0.1% (inactive).

Molecule `CC(C)CC(=O)Nc1nnc(S(=O)(=O)N(C)Cc2ccco2)s1` had a cell count in assay [1] of 342 cells. In addition, the activation in assay [2] was -0.2% (inactive).

As to `Nc1c(-c2ccccc2)c(CSc2nc3ccccc3[nH]2)nn1-c1ccc(C(=O)O)cc1`, the cell count in assay [1] stood at 311 cells. Further, the activation in assay [2] was -0.2% (inactive).

`Cc1nn2c(N3CCCC3)c3c(nc2c1-c1ccccc1)CCC3` came in with a cell count in assay [1] of 363 cells. The activation in assay [2] is 0% (inactive).

Molecule `CCC1Sc2ccc(S(=O)(=O)CCC(=O)Nc3cc(C)ccn3)cc2NC1=O` (configuration not stated) gave a cell count in assay [1] of 341 cells. Also, the activation in assay [2] is -0.1% (inactive).

For the molecule `CCOC(=O)c1[nH]c2ccc(C(=O)OC)cc2c1C(=O)OCC`, the cell count in assay [1] stood at 400 cells. Also, the activation in assay [2] is -0.3% (inactive).

`CCOc1ccc(/C=N/NC(=O)C(C)N(c2ccc(OC)cc2)S(C)(=O)=O)cc1OCC` (configuration not stated) gave a cell count in assay [1] of 265 cells. In assay [2], the activation was 0.6% (inactive).

The molecule `COc1ccc(S(=O)(=O)NCCSC(C)(C)C)cc1Cl` displayed a cell count in assay [1] of 346 cells. Also, the activation in assay [2] was -0.1% (inactive).

Consider `Cc1ccc(SC[C@H](CC(C)C)N2CCN(CCc3ccccc3)CCC2=O)cc1`, for which the cell count in assay [1] came out at 305 cells. The activation in assay [2] was 193% (active).

Regarding `CCOC(=O)N1CCN(c2c(NCCCOC(C)C)c(=O)c2=O)CC1`, the cell count in assay [1] worked out at 327 cells. Besides, the activation in assay [2] was -0.1% (inactive).

Molecule `O=C(NOC(=O)c1cc(Br)ccc1Cl)c1cccs1` displayed a cell count in assay [1] of 347 cells. In assay [2], the activation is -0.1% (inactive).

As for `FC(F)(F)c1cc(C(F)(F)F)c2ccc(N/N=C/c3ccccc3)nc2n1`, the cell count in assay [1] came to 408 cells. Moreover, the activation in assay [2] is -0.3% (inactive).

In assay [1], `O=C(O)c1ccc[nH]c1=S` came in with a cell count of 381 cells. The activation in assay [2] is 0% (inactive).

The molecule `CC(=O)c1c(C)[nH]c(C(=O)NCCc2c[nH]c3ccccc23)c1C` displayed a cell count in assay [1] of 348 cells. The activation in assay [2] was -0.1% (inactive).

In turn, `Cc1ccc(C)c2nc3sc(C(=O)N4CCCc5ccccc54)c(N)c3cc12` yielded a cell count in assay [1] of 369 cells. Besides, in assay [2], the activation was 0.3% (inactive).

`CN1/C(=C\C(=S)NC(=O)c2ccccc2Cl)C(C)(C)c2ccccc21` yielded a cell count in assay [1] of 357 cells. Also, in assay [2], the activation was -0.2% (inactive).

The molecule `O=C(NCCN1CCOCC1)c1cc(-c2ccco2)on1` registered a cell count in assay [1] of 315 cells. For the same molecule, in assay [2], the activation is -0.1% (inactive).

Consider `Cc1ccc(C(=O)NC(=S)/C=C2\N(C)c3ccccc3C2(C)C)cc1`, for which the cell count in assay [1] was 272 cells. In addition, the activation in assay [2] is 0.2% (inactive).

Regarding `CC(=O)NC1(C(F)(F)F)C(=O)N(Cc2ccccc2)C2=C1C(=O)CC(C)(C)C2` (configuration not stated), the cell count in assay [1] worked out at 419 cells. For the same molecule, the activation in assay [2] was 0.2% (inactive).

Molecule `CN(C)c1ccc(/C=C/C(=O)c2ccccc2O)cc1` returned a cell count in assay [1] of 238 cells. For the same molecule, the activation in assay [2] is 0.1% (inactive).

On to `COc1ccc(Cl)cc1NC(=O)CSc1nnc(COc2ccccc2)n1C`, for which the cell count in assay [1] turned out to be 350 cells. In addition, the activation in assay [2] was 0.2% (inactive).

The molecule `O=c1cnnc(SCc2ccc([N+](=O)[O-])cc2)[nH]1` had a cell count in assay [1] of 243 cells. Besides, the activation in assay [2] was 0.2% (inactive).

Turning to `CCOC(=O)C(CC)(CCC(=O)OC)c1csc(Nc2ccccc2O)n1` (configuration not stated), the cell count in assay [1] worked out at 367 cells. In addition, the activation in assay [2] was -0.1% (inactive).

For the molecule `COc1ccc(CN2C(=O)c3cccc4cccc(c34)C2=O)cc1`, in assay [1], the cell count was determined as 353 cells. Moreover, in assay [2], the activation was -0.1% (inactive).

Molecule `CCc1ccccc1NC(=O)c1ccc(-c2csc(C)n2)cc1` displayed a cell count in assay [1] of 398 cells. Further, in assay [2], the activation was -0.1% (inactive).

Consider `Clc1ccc(OCc2cn3ccccc3n2)c2ncccc12`, for which the cell count in assay [1] was 448 cells. In addition, in assay [2], the activation was -0.1% (inactive).

`CC(C)(C)NC(=O)CSc1nc(N)c(NC(=O)c2ccccc2F)c(=O)[nH]1` gave a cell count in assay [1] of 255 cells. Moreover, the activation in assay [2] was 0% (inactive).

`O=C(O)c1ccc(NC(=O)c2ccc3c(c2)C(=O)N(c2ccccc2)C3=O)cc1`: the cell count in assay [1] was 374 cells. The activation in assay [2] was -0.1% (inactive).

With `CCOC(=O)Cn1c(CN2CCN(C(c3ccccc3)c3ccccc3)CC2)nc2c1c(=O)n(C)c(=O)n2C`, in assay [1], the cell count was found to be 284 cells. Moreover, the activation in assay [2] was 0.3% (inactive).

As for `O=C(CNC(=O)c1ccc(N2C(=O)c3ccccc3C2=O)cc1)OCC(=O)c1cccc2ccccc12`, in assay [1], the cell count is 341 cells. In addition, the activation in assay [2] was 0% (inactive).

Regarding `CCOC(=O)CSc1nc2c([nH]c3ccccc32)c(=O)n1C`, the cell count in assay [1] is 345 cells. Further, the activation in assay [2] is -0.1% (inactive).

These data come from PubChem BioAssay AID1961 (Sanford-Burnham Center for Chemical Genomics, 2009).
